Laboratory results: PubChem BioAssay AID2315 (National Center for Advancing Translational Sciences (NCATS), 2010)
Where “and” joins values, the source holds several entries; their conditions need not be identical. Equal entries are not always repeated. In all, about 290,000 compounds went through this assay and about 27,000 (9.3%) were called active. Cut-off read from the data, not from the text of the source: active = inhibition mostly above about 28% (no sharp cut-off); inactive = mostly below about 43%. The list comes from a sample in which actives are over-represented; it also holds similar structures and randomly drawn compounds.

Experiment: A qHTS for Small Molecule Inhibitors of Shiga Toxin; note: 0% is about no effect
Settings: Vero cells, Shiga toxin protein synthesis inhibition reporter; at 38.7 µM, stronger effect = higher value
With `O=C(NC1CCCCC1)C1CCC(CNS(=O)(=O)c2ccccc2)CC1` (configuration not stated) the inhibition was 2.14% (inactive).
For `COCCCNC(=O)Cc1ccc(-n2c(C)nc3cccnc32)cc1`, the inhibition was 1.73% (inactive).
For `COc1ccc(CCNC(=O)c2cnc(Cl)c(Cl)c2)cc1`, the inhibition was -1.83% (inactive).
For `CCCCNC(=O)CCn1nc(-c2ccc(Cl)cc2)ccc1=O`, the inhibition was -6.39% (inactive).
With `COc1cc(-c2cc(C(=O)OCC(=O)Nc3ccc4c(c3)OCO4)c3ccccc3n2)cc(OC)c1OC` the inhibition was 3.34% (inactive).
For `O=C(Cn1nc([N+](=O)[O-])nc1Br)NC1CCCCC1`, the inhibition was -1.71% (inactive).
For `CC(C)CN(CC(C)C)C(=O)CN1c2cccc3cccc(c23)S1(=O)=O`, the inhibition was 2.89% (inactive).
In the case of `O=C(CN1C(=O)COc2ccccc21)NCCN1CCc2ccccc2C1`, the inhibition is reported as 29.8% (inactive).
With `COc1ccc(/C=N/OCC(=O)N(Cc2ccccc2)c2ccccc2C(=O)O)cc1` the inhibition was -13.4% (inactive).
With `CCOC(=O)c1cn[nH]c1NC(=S)Nc1ccccc1` the inhibition was 57.1% (active).
For `Cc1ccc(-c2csc(N(Cc3ccco3)C(=O)c3cccs3)n2)cc1`, the inhibition was 18.8% (inactive).
In the case of `Cc1ccc(C23CC4CC(CC(C(=O)NCC(=O)O)(C4)C2)C3)cc1`, the inhibition is reported as -7.52% (inactive).
In the case of `Cc1nc(NC(=O)C2CCCCC2)sc1C`, the inhibition is reported as 61.6% (active).
For `CC(C)c1nc(-c2ccccn2)no1`, the inhibition was 46.2% (active).
With `COc1ccccc1N1CCN(C(=O)CCS(=O)(=O)c2ccc3c(c2)NC(=O)C(C)S3)CC1` (configuration not stated) the inhibition was -1.86% (inactive).
With `COc1ccc(C(C)NC(=O)C23CC4CC(CC(C4)C2)C3)cc1` (configuration not stated) the inhibition was -10.2% (inactive).
In the case of `O=C(CN(C(=O)c1csnn1)c1cccc(Cl)c1)NC1CCCC1`, the inhibition is reported as 13.6% (inactive).
For `C[C@@H]1CC[C@@]2(OC1)O[C@H]1C[C@H]3[C@@H]4CC=C5C[C@@H](O)[C@H](O)C[C@]5(C)C4CC[C@]3(C)[C@H]1[C@@H]2C` (some centres not stated), the inhibition was -6.76% (inactive).
In the case of `CCC(C)NCC(=O)Nc1ccc([N+](=O)[O-])cc1C(=O)Nc1ccccc1F` (configuration not stated), the inhibition is reported as 13% (inactive).
With `O=C(N/N=C1\CCSC1)c1cc(Cl)ccc1O` the inhibition was 35.8% (active).
For `CN(C)C(=O)Oc1ccc2c(c1)O/C(=C\c1ccccc1)C2=O`, the inhibition was 62% (active).
With `COc1ccc(-c2nn(-c3ccccc3)cc2C(=O)Nc2nccs2)cc1OC` the inhibition was 12.9% (inactive).
For `C[C@H]1CCC[C@@]2(C)CCCC[C@]12O`, the inhibition was 12.1% (inactive).
With `COc1ccc(C2CC(O)(c3ccccc3)Oc3cc(C)cc(C)c32)cc1` (configuration not stated) the inhibition was 17.1% (inactive).
With `CCOC(=O)c1c(NC(=S)NC)sc2c1CCCC2` the inhibition was -5.4% (inactive).
With `COCCNC(=O)c1ccccc1-c1nc(-c2ccccc2Cl)no1` the inhibition was 79.4% (active).
In the case of `CC(CCn1cccn1)NC(=O)CCc1nnc(CCc2ccccc2)o1` (configuration not stated), the inhibition is reported as -10.4% (inactive).
For `COc1ccc(N2CCN(S(=O)(=O)CCNC(=O)C34CC5CC(CC(C5)C3)C4)CC2)cc1`, the inhibition was -1.41% (inactive).
For `CCOC(=O)Cc1csc(NC(=O)C(C)(C)C)n1`, the inhibition was 86.2% (active).
With `O=S(=O)(Cc1nnnn1-c1ccc(Br)cc1)c1ccc(F)cc1` the inhibition was -1.52% (inactive).
For `C=CCNc1cnn(-c2ccc(C)cc2)c(=O)c1Cl`, the inhibition was 127% (active).
For `Clc1ccc2nc(CSc3ccccc3)cn2c1`, the inhibition was 31.5% (active).
For `CC(=O)c1cc(C#N)c(N2CCCCC2)nc1C`, the inhibition was 1.31% (inactive).
In the case of `Oc1ccc(/C=N/NC2=NCCCCC2)c(O)c1`, the inhibition is reported as 97.5% (active).
For `COc1ccc(/C=C(/CC(=O)Nc2ccc(C)cc2)c2nc3ccccc3s2)cc1`, the inhibition was 19.4% (inactive).
In the case of `CCc1ccc(-c2nnn(Cc3nn[nH]n3)n2)cc1`, the inhibition is reported as -3.04% (inactive).
For `COC(=O)CSc1ncnc2c1cnn2-c1ccc(C)cc1C`, the inhibition was -5.7% (inactive).
With `COc1cc(/C=C/C(=O)N2CCc3ccccc3C2)cc(OC)c1OC` the inhibition was -4.9% (inactive).
In the case of `COc1ccccc1-c1sc2ccccc2c1-c1ccc(C(C)=O)cc1`, the inhibition is reported as 24.8% (active).
In the case of `CCC(C)(C)c1ccc(Oc2ccc(NC(=O)COC(=O)C3=COCCO3)cc2)cc1`, the inhibition is reported as 23.6% (inactive).
In the case of `Nc1ccc(C(=O)Nc2ccccc2N)cc1`, the inhibition is reported as 46.6% (inactive).
With `O=S(=O)(NC1CCCCC1N1CCC(O)CC1)c1ccc(Cl)cc1` (configuration not stated) the inhibition was -13.2% (inactive).
In the case of `CCN(CC)CCn1cnc2c1c(=O)[nH]c(=O)n2Cc1ccccc1`, the inhibition is reported as -12.7% (inactive).
With `COc1ccc(/C=C(/NC(=O)c2ccccc2)C(=O)Nc2cccc(C(=O)O)c2)cc1` the inhibition was -15.3% (inactive).
With `CCOC(=O)C1=C(C)NC(=S)NC1c1cccs1` (configuration not stated) the inhibition was -11.1% (inactive).
With `CCCCOc1ccc(-c2ncc(C(=O)OCC)c(N)n2)cc1` the inhibition was 21.7% (inactive).
In the case of `O=C(Cn1cnc2c(cnn2-c2ccccc2)c1=O)NCc1ccccc1`, the inhibition is reported as 31.9% (inactive).
In the case of `COc1cccc(NC(=S)NCc2ccco2)c1`, the inhibition is reported as -1.12% (inactive).
With `COc1ccc(C(=O)NC2CC2)cc1OC1CCN(Cc2ccc(SC)cc2)CC1` the inhibition was -0.345% (inactive).
For `Cc1ccc(N2C(=O)C3C4C=CC(CC4)C3C2=O)cc1Cl` (configuration not stated), the inhibition was 6.23% (inactive).
With `Cc1[nH]n(-c2ccc([N+](=O)[O-])cc2)c(=O)c1C=NCCN1CCN(C(=O)c2ccccc2F)CC1` the inhibition was -12.7% (inactive).
With `COc1cc(/C(=C/c2ccccc2)c2ccccc2)c2c(c1)oc1ccccc12` the inhibition was -7.7% (inactive).
For `CC(=O)c1ccc2c(c1)c1ccccc1n2CC(C)C`, the inhibition was -9.15% (inactive).
In the case of `Cc1ccc(S(=O)(=O)N(CC(=O)NCc2ccco2)c2ccccc2C)cc1`, the inhibition is reported as 9.67% (inactive).
In the case of `CC1CCN(S(=O)(=O)c2ccc3c(ccn3CC(=O)O)c2)CC1`, the inhibition is reported as -22.5% (inactive).
With `CCOC(=O)c1sc(NC(=O)c2ccncc2)nc1C` the inhibition was 11% (inactive).
With `Oc1[nH]c2ccc(Br)cc2c1N=Nc1nn[nH]n1` the inhibition was 2.43% (inactive).
In the case of `Cc1csc(NC(=O)Nc2ccccc2[N+](=O)[O-])n1`, the inhibition is reported as 67.7% (active).
In the case of `COc1ccc(CC(=O)Nc2nc(-c3ccc(F)c(F)c3)cs2)cc1OC`, the inhibition is reported as -2.51% (inactive).
With `CCCc1c(C(=O)N/N=C(\C)CCc2ccc(OC)cc2)nnn1-c1nonc1N` the inhibition was -11% (inactive).
With `O=C(NCc1csc(-c2cccs2)n1)C1CC1` the inhibition was 68.5% (active).
For `Cc1ccc(/C=C2\CCn3c2nc2cc(C(=O)O)ccc2c3=O)c(C)c1`, the inhibition was -4.26% (inactive).
For `COc1ccc(/C=C2\CCc3ccccc3C2=O)c(OC)c1OC`, the inhibition was 77.4% (active).
With `Cc1cccc(C)c1NC(=O)CSc1nc2c([nH]1)c(=O)n(C)c(=O)n2C` the inhibition was -8.9% (inactive).
In the case of `Cc1cc(C)cc(N(CC(=O)N2CC=C(c3ccccc3)CC2)S(=O)(=O)c2c(C)noc2C)c1`, the inhibition is reported as -8.45% (inactive).
With `O=S(=O)(Nc1ccccc1Cl)c1cccc2nsnc12` the inhibition was -3.15% (inactive).
For `O=C(O)CCCc1ccccc1`, the inhibition was -13.8% (inactive) and 15.3% (inactive).
For `Cc1nc(-c2ccc(NC(=O)c3cccs3)cc2)cs1`, the inhibition was 45.3% (active).
With `C/C(CC(=O)NCc1ccc(Cl)cc1)=N\NC(=O)COc1ccc(C)cc1Br` the inhibition was 2.05% (inactive).
For `O=C(Nc1ccnc(-c2ccncc2)n1)c1cccs1`, the inhibition was -8.52% (inactive).
With `Fc1ccccc1N=C1Nc2cccc3cccc1c23` the inhibition was 59% (active).
In the case of `CCCOc1cccc(C(=O)Nc2ccccc2C(=O)N2CCN(C)CC2)c1`, the inhibition is reported as 1.15% (inactive).
For `COC(=O)c1ccc(CNC(=O)C2CCC(=O)N(Cc3ccccn3)C2)cc1` (configuration not stated), the inhibition was -9.5% (inactive).
For `COc1ccc(-c2nn(-c3ccccc3)cc2/C=C\C(=O)Nc2ccc(C(=O)O)cc2)cc1`, the inhibition was -20.1% (inactive).
In the case of `O=C1CCC(CCC(=O)N2CCCC(C(=O)c3ccc(Cl)cc3)C2)=NN1` (configuration not stated), the inhibition is reported as 12.9% (inactive).
In the case of `CCOC(=O)Cn1c(O)c(N=NC(=O)CNC(=O)Cc2ccccc2)c2ccccc21`, the inhibition is reported as 13.1% (inactive).
In the case of `COc1ccccc1N=C(C)C1=C(O)COC1=O`, the inhibition is reported as -4.84% (inactive).
In the case of `NC(=O)c1ccc(NC(=O)COC(=O)c2c3c(nc4ccccc24)/C(=C\c2ccc4c(c2)OCO4)CCC3)cc1`, the inhibition is reported as 59.8% (active).
For `COCCNC(=O)c1ccccc1NS(=O)(=O)c1ccc(C)c([N+](=O)[O-])c1`, the inhibition was -5.37% (inactive).
In the case of `CCOC(=O)C1(CCOc2ccccc2)CCN(Cc2cc(OC)cc(OC)c2)CC1`, the inhibition is reported as -16.1% (inactive).
With `CC1(C)NC(=O)N(CC(=O)Nc2cc(C(F)(F)F)cc(C(F)(F)F)c2)C1=O` the inhibition was 10.9% (inactive).
For `O=C(CC(n1cncn1)C(Cl)(Cl)Cl)c1ccc([N+](=O)[O-])cc1` (configuration not stated), the inhibition was -7.92% (inactive).
With `CCCOc1cccc(C(=O)NCCCNC(=O)c2cccnc2)c1` the inhibition was -9.24% (inactive).
In the case of `CN(CC1CCCN(CCc2cccc(C(F)(F)F)c2)C1)C(=O)c1ccc2nc[nH]c2c1` (configuration not stated), the inhibition is reported as -2.32% (inactive).
For `Cc1cccc(-n2nc3c(c2NC(=O)c2cc4ccccc4o2)CS(=O)(=O)C3)c1`, the inhibition was -6.86% (inactive).
For `COc1cc(C(=O)NC(=S)NCc2ccco2)cc(OC)c1OC`, the inhibition was -9.57% (inactive).
For `CCOC(=O)CC1(NC(=O)c2cc(COc3cncc(Cl)c3)on2)CCCCC1`, the inhibition was -11.8% (inactive).
In the case of `COc1ccc(-c2cc(=O)oc3cc(OCC(=O)N(C)C4CCS(=O)(=O)C4)ccc23)cc1` (configuration not stated), the inhibition is reported as -5.59% (inactive).
With `COc1ccccc1C(=O)N(C1=NC(C)CS1)c1ccc(Cl)cc1` (configuration not stated) the inhibition was -5.01% (inactive).
In the case of `Cc1cc2c(cc1S(=O)(=O)CCC(=O)NCc1ccccc1)OCC(=O)N2`, the inhibition is reported as 9.17% (inactive).
For `CSc1ccccc1NC(=O)c1cc(Cl)sc1Cl`, the inhibition was 25.1% (inactive).
In the case of `O=C(Nc1nnc(-c2ccc(Cl)cc2)o1)c1ccccc1Br`, the inhibition is reported as 16.2% (inactive).
In the case of `CC(C)CNS(=O)(=O)c1ccc(CCC(=O)NCc2ccc(Cl)cc2)cc1`, the inhibition is reported as -10.9% (inactive).
With `COC(=O)C(CC(C)C)NS(=O)(=O)c1cc(Br)ccc1Br` (configuration not stated) the inhibition was 40.7% (inactive).
With `Cn1c(CO)cnc1SCc1ccccc1` the inhibition was 65.8% (active).
In the case of `COc1ccc(N2C(=O)c3ccccc3NC2c2ccc(OC)c(CN3CCOCC3)c2)cc1` (configuration not stated), the inhibition is reported as 64% (active).
For `O=C(NCc1cccc(CNC(=O)Nc2cccc(O)c2)c1)Nc1cccc(O)c1`, the inhibition was 17.1% (inactive).
